For 34 compounds, inhibition results are on record in ChEMBL document CHEMBL3433997, “St. Jude Leishmania screening dataset” (2016).

Values joined by “and” are separate entries in the source; they are usually repeats but may differ in a detail not shown here. Equal entries are not always repeated.

Common to all, as to type: functional
In assay [1] the target is Solute carrier family 2, facilitated glucose transporter member 1 (Homo sapiens) (UniProt P11166). Briefly: ST_JUDE_LEISH: Cytotoxicity at 2uM final concentration against transgenic Leishmania Mexicana promastigotes LmGLUT1 that are glucose transport deficient and complemented with the human glucose transporter GLUT1. Activity is measured by DNA content using SYBR green in vitro.
Chain of Solute carrier family 2, facilitated glucose transporter member 1 (Homo sapiens) (P11166 whole entry): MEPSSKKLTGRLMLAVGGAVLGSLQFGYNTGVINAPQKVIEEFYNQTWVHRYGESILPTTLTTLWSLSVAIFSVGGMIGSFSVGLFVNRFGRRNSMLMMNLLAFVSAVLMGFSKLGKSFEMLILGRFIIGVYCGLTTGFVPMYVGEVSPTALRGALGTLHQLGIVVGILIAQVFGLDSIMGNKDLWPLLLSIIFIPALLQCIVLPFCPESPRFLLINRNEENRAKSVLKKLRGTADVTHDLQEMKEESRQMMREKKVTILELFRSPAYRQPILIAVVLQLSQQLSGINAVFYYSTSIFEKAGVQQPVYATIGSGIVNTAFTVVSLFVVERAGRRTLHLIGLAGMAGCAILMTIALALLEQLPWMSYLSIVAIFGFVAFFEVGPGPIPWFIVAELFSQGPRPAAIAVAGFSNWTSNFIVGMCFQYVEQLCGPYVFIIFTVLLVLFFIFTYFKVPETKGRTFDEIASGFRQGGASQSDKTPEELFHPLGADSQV

Assay [2] concerns the target Hexose transporter 1 (Plasmodium falciparum) (UniProt O97467). Briefly: ST_JUDE_LEISH: Cytotoxicity at 2uM final concentration against transgenic Leishmania Mexicana promastigotes LmPfHT that are glucose transport deficient and complemented with the Plasmodium falciparum hexose transporter. Activity is measured by DNA content using SYBR green in vitro.
The target of assay [3] is Glucose transporter (Leishmania mexicana) (UniProt O61059). Briefly: ST_JUDE_LEISH: Cytotoxicity at 2uM final concentration against transgenic Leishmania Mexicana promastigotes LmGT2 that are glucose transport deficient and complemented with the L. Mexicana glucose transporter 2. Activity is measured by DNA content using SYBR green in vitro.

Take `COc1ccc(CCNCCCCCCNCCc2ccccc2Cl)cc1OC`: the inhibition in assay [1] was 1.25%; in assay [2], 0.29%; in assay [3] it was 1.91%.

Consider `CN1CCC(NCc2ccc(-c3ccc(S(=O)(=O)NCc4ccccc4)cc3)cc2)CC1`, for which the inhibition is 0.4% in assay [1], -1.45% in assay [2] and -3.56% in assay [3].

`C[C@H](Nc1nc(C(Oc2ccccc2)c2ccccc2)nc2[nH]ncc12)c1ccccc1` (some centres not stated): the inhibition in assay [1] turned out to be 3.69%; in assay [2] it was 1.72%; in assay [3], 0.54%.

As to `CC(C)(C)CC(C)(C)c1ccc(O)c(C(=O)Nc2cccc([N+](=O)[O-])c2)c1`, the results for the inhibition in assay [1], in assay [2] and in assay [3] were 1.48%, 2.51% and 1.44%, respectively.

Take `COCCNCc1cccc(-c2ccc(CNC3CCN(Cc4ccccc4)CC3)cc2)c1`: the inhibition in assay [1] came to 1.41%; in assay [2] it was 3.3%; in assay [3] it was 4.63%.

As for `COc1cccc(CC(=O)N2CCC(n3c(C)nc4ccc(F)cc43)CC2)c1`, the results for the inhibition in assay [1], in assay [2] and in assay [3] were 2.08%, 4.64% and 2.33%, respectively.

On to `O=c1nc(C=Cc2ccc(Br)cc2)oc2ccccc12`, for which the inhibition is 3.24% in assay [1], 2.44% in assay [2] and 3.63% in assay [3].

On to `CCOC(=O)CN(c1ccc(Br)cc1OCCOc1cc(Br)ccc1N(CC(=O)OCC)C(C)C(=O)OCC)C(C)C(=O)OCC` (configuration not stated), for which the inhibition in assay [1] was 1.16%; in assay [2], -0.2%; in assay [3] it was 1.37%.

As for `O=C(/C=C/c1ccc(Cl)c(Cl)c1)NCCCCCN1CCC(c2c[nH]c3ccccc23)C(O)C1` (configuration not stated), the inhibition in assay [1] is 0.14% and 4.45%; in assay [2] it was 0.8% and 4.3%; in assay [3], 2.14% and 3.3%.

Regarding `Clc1ccc(-c2cc(-c3csc(Nc4ccncc4)n3)on2)cc1`, the inhibition is 1.41% in assay [1], 5.17% in assay [2] and 1.32% in assay [3].

Turning to `COc1cc(F)c2ncc(Cl)c([C@H](O)CN3CCC(NCc4ccc5c(n4)NC(=O)CO5)CC3)c2c1`, the inhibition in assay [1] was -1.35%; in assay [2], 0.88%; in assay [3], 0.03%.

`CCOc1ccc2[nH]c(C)cc(=NN=Cc3ccccc3)c2c1`: the inhibition came out at 3.33% in assay [1], 2.11% in assay [2] and 2.8% in assay [3].

Consider `Cc1nnsc1C(=O)Nc1cccc(-c2cccc(-c3nc4cc(C(F)(F)F)ccc4[nH]3)c2)c1`, for which the inhibition is 6.42% in assay [1], 6.2% in assay [2] and 6.93% in assay [3].

`Cc1cc2ncn(-c3ccnc(N4CCN(CCCN5CCCC5)CC4)n3)c2cc1C`: the inhibition turned out to be 4.77% in assay [1], 3.43% in assay [2] and 2.01% in assay [3].

Take `S=C(NN=Cc1ccccn1)NC1CC2C=CC1C2` (configuration not stated): the inhibition in assay [1] is 10%; in assay [2], 13.6%; in assay [3] it was -1.49%.

For the compound `CC1(C)N=C(N)N=C(N)N1c1ccc(Cl)c(Cl)c1`, the inhibition in assay [1] is -1.25%; in assay [2], 0.49%; in assay [3], 3.04%.

For `CCOc1ccc(C(=O)Nc2cc(Br)c3c(c2)CNCC3)cc1Cl`, the results for the inhibition in assay [1], in assay [2] and in assay [3] were 1.83%, 2.23% and -0.05%, respectively.

For the compound `CC1(C)CCC(=Cc2ccc(Cl)cc2)CC1(O)Cn1ccnc1` (configuration not stated), the inhibition came to 11.7% in assay [1], 6.85% in assay [2] and 3.82% in assay [3].

In the case of `CC(CN(C)C)C(=O)Nc1cccc(-c2cccc(-c3nc4ccccc4[nH]3)c2)c1` (configuration not stated), the inhibition in assay [1] is -0.1%; in assay [2], -0.62%; in assay [3], 3.87%.

`CCc1ccc(OCCCON2C(=N)N=C(N)NC2(C)C)cc1`: the inhibition in assay [1] was -1.61%; in assay [2], 1.92%; in assay [3], 3.21%.

Take `Cc1[nH]c2c(C)cccc2c1C1CCN(CCC2CCN(C(=O)/C=C/c3ccc(Cl)c(Cl)c3)CC2)CC1`: the inhibition in assay [1] was determined as 3.84%; in assay [2], 3.13%; in assay [3] it was 2.49%.

Turning to `COc1ccc(N2CCN(CCCCNC(=O)c3ccc(NC(=O)c4cc(C(F)(F)F)cc(C(F)(F)F)c4)cc3)CC2)c(OC)c1`, the inhibition in assay [1] came out at 1.62%; in assay [2], 1.33%; in assay [3], 1.33%.

`O=C(/C=C/c1ccc(Cl)c(Cl)c1)NCCCCCN1CCC(NC(=O)c2ccc(F)c(F)c2)CC1`: the inhibition amounted to 3.18% in assay [1], 5.17% in assay [2] and 6.18% in assay [3].

Consider `Cc1cc(N2CCCC2)nc(Nc2ccc(NC(=O)COc3ccccc3)cc2)n1`, for which the inhibition in assay [1] was 6.11%; in assay [2], 6.84%; in assay [3] it was 2.07%.

With `CN(C(=O)Cc1ccc(Cl)cc1)C1CCN(CCCCCNC(=O)/C=C/c2ccc(Cl)c(Cl)c2)CC1`, the values for the inhibition in assay [1], in assay [2] and in assay [3] were 2.86%, 2.1% and 1.99%, respectively.

Regarding `O=C(Nc1ccc2c(c1)CCN2C1CCN(Cc2cc(F)cc(F)c2F)C1)c1ccco1` (configuration not stated), the inhibition in assay [1] is 1.75%; in assay [2] it was 2.07%; in assay [3], 3.47%.

For the compound `CNc1nc(Nc2ccccc2C)nc2ccccc12`, the figures for the inhibition in assay [1], in assay [2] and in assay [3] were 33.8%, 34.3% and 18.3%, respectively.

As for `CCc1ccc(C2CCN(CCCCNC(=O)c3ccc(NC(=O)c4ccc(Cl)cc4)cc3)CC2)c(OC(C)=O)c1`, the inhibition in assay [1] amounted to 3.29%; in assay [2] it was 3.47%; in assay [3] it was 3.54%.

Regarding `O=C(Nc1ccc(C(F)(F)F)cc1)c1ccc(S(=O)(=O)NC2CCN(CC3CCCCC3)C2)cc1` (configuration not stated), the inhibition was -3% in assay [1], 1.05% in assay [2] and -3.85% in assay [3].

As to `Cc1cc2nc(-c3ccc(/C=C/C(=O)NCCCc4ccccc4)cc3)[nH]c2cc1C`, the inhibition in assay [1] amounted to 4.43%; in assay [2] it was 2.87%; in assay [3], 1.65%.

On to `CO/C(=C\C=C\c1cc2cc(Cl)c(Cl)cc2[nH]1)C(=O)NC1CC2CCC(C1)N2C` (configuration not stated), for which the inhibition in assay [1] was 0.15%; in assay [2] it was 1.93%; in assay [3], -1.99%.

`CNCCNCc1cccc(-c2ccc(-c3nc4cccc(C)c4[nH]3)s2)c1`: the inhibition was -0.6% in assay [1], 0.01% in assay [2] and -0.03% in assay [3].

Take `Oc1ccc(CCNc2nc(NCCCOc3ccccc3-c3cccnc3)nc(N3CCNCC3)n2)cc1`: the inhibition worked out at 5.04% in assay [1], 7.86% in assay [2] and 5.99% in assay [3].

With `COc1ccc(CNC2CCCC2)cc1-c1ccc(S(=O)(=O)NCCN2CCCC2)s1`, the inhibition in assay [1] was determined as 1.79%; in assay [2], 2.89%; in assay [3] it was 3.68%.
